High-throughput results as filed in PubChem.
RORgamma inh – qHTS for inhibitors of ROR gamma transcriptional activity; Nuclear receptor ROR-gamma (Mus musculus), P51450; Potency, µM (series often up to 53.6 µM), for the others: top-dose activity change, negative = inhibition, usual class: inhibitors; 310,000 compounds, 5.4% hits; Drosophila S2 Gal4-RORgamma UAS-luciferase reporter, 20 h; also: nearly all actives have a fitted effect of over 60% in size
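Compounds are pin-transferred onto Drosophila Schneider cells expressing a copper-inducible Gal4–ROR gamma transactivation domain fusion. After 1 hr, copper sulfate is added to 700 uM final; luciferase is read 20 hr later.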
TDP1 cell noCPT – qHTS for Inhibitors of human tyrosyl-DNA phosphodiesterase 1 (TDP1): qHTS in cells in absence of CPT. DT40 Tdp1-/- hTDP1 cells, no CPT, ATP luminescence, 48 h. Potency, µM (titrated, usually from 46.2 µM), for inactives: at the highest dose activity change, negative = growth inhibition, actives largely listed as inhibitors. 420,000 compounds, 15% hits; also: nearly all actives have a fitted effect of over 55% in size
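Chicken DT40 Tdp1-/- cells stably complemented with human TDP1 were seeded at 400 cells/well with DMSO in place of 20 nM camptothecin. After compound pinning, cells grew at least 48 hr at 37 °C; viability read by CellTiter-Glo luminescence.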
Gal4-VP16 FLuc – VP16 counterscreen qHTS for inhibitors of ROR gamma transcriptional activity; Drosophila S2 Gal4-VP16 UAS-luciferase, luminescence, 20 h; Potency, µM (top dose mostly 53.6 µM), inactives show at the highest dose activity, negative = inhibition, usual class: inhibitors; 310,000 compounds, 3.5% hits;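 also: Gal4-VP16 expression switched on by copper sulfate through the metallothionein promoter; nearly all actives have a fitted effect of over 50% in size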
TDP1 cell CPT – qHTS for Inhibitors of human tyrosyl-DNA phosphodiesterase 1 (TDP1): qHTS in cells in presence of CPT; chicken DT40 Tdp1-/-;hTDP1 cells + 20 nM CPT, ATP luminescence, 48 h; Potency, µM (highest dose often 46.2 µM), inactives show top-dose activity change, negative = growth inhibition, hits mostly inhibitors; 420,000 compounds, 12% hits; also: nearly all actives have a fitted effect of over 55% in size
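Chicken DT40 Tdp1-/- cells complemented with human TDP1, 400 cells/well, exposed to compounds plus 20 nM camptothecin for at least 48 h at 37 C; viability read as ATP content by CellTiter-Glo luminescence.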
ELG1 repair inh – qHTS screen for small molecules that inhibit ELG1-dependent DNA repair in human embryonic kidney (HEK293T) cells expressing luciferase-tagged ELG1 | 330,000 compounds, 2.3% hits | HEK293T ELG1-luciferase reporter, luminescence, 16 h; DNA damage induced by 5-fluorouridine | Potency, µM (highest dose often 46.1 µM), for inactives: at the highest dose activity change, negative = inhibition, most hits filed as inhibitors; also: nearly all actives have a fitted effect of over 55% in size
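Overnight (16 hr) co-exposure of 2,000 cells/well to 5-fluorouridine and compound at 37 °C preceded detection. Luciferase was quantified via ONE-Glo luminescence; loss of signal denotes inhibition.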
12-LOX inh – Primary qHTS assay for inhibitors of human arachidonate 12S-lipoxygenase (ALOX12): Round 2; 580,000 compounds, 1.1% hits; Polyunsaturated fatty acid lipoxygenase ALOX12 (Homo sapiens), P18054; AID 1671190, 2021; purified 12hLO, xylenol orange hydroperoxide absorbance; Potency, µM (doses to about 108 µM), without a hit: top-dose activity change, negative = inhibition, actives largely listed as inhibitors
Target sequence (P18054 whole entry, looked up): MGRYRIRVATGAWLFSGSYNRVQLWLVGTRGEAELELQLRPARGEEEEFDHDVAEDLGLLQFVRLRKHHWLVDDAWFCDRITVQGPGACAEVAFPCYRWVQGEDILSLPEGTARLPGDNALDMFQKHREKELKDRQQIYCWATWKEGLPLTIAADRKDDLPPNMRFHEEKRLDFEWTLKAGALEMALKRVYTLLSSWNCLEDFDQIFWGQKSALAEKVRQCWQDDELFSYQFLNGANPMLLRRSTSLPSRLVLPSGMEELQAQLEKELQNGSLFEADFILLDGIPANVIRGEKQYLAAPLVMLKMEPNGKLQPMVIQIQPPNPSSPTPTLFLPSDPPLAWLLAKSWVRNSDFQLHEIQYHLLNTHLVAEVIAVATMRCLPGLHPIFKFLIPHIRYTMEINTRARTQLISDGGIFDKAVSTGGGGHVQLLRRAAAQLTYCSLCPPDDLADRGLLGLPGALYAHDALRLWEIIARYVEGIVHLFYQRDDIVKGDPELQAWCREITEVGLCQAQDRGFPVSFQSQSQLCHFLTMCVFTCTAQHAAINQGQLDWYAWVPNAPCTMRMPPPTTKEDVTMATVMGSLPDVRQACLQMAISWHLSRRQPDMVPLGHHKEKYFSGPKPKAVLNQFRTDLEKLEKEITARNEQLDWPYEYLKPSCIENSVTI
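Purified human 12hLO at 150 nM in 25 mM Hepes, 0.01% Triton X-100, pH 7.0, preincubated 15 min at room temperature with compound. Reaction started with 40 uM arachidonic acid, 30 min at room temperature. Hydroperoxide measured by Fe-xylenol orange, 573/405 nm absorbance ratio.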
An asterisk follows results filed as active; u = inconclusive; x = no result given; [ ] = another dose, or the depositor's remark. Only some compounds are listed: those with a hit (about 15% of all), similar ones and a draw of the others. Calls follow the shape of the dose curve; as a rule, active = well fitted curve in the direction sought with a large enough effect; inconclusive = small, poorly fitted or top-dose-only effect, or another doubt; inactive = no such curve, though single readings can be large; an effect the other way counts as inactive or inconclusive. % is scaled to controls: 0 for no effect and ±100 for the full control effect; potency is read from the fitted curve at half-maximal effect.

SMILES	RORgamma inh	TDP1 cell noCPT	Gal4-VP16 FLuc	TDP1 cell CPT	ELG1 repair inh	12-LOX inh
COc1ccc(NC(=O)c2ccc3c(c2)N(C)C2CCCCN2C3=O)cc1 (configuration not stated)	x	x	x	x	x	34%
CCOC(=O)C1(Cc2cccc(Cl)c2)CCCN(C(=O)c2c(CC)noc2C)C1 (configuration not stated)	0%	12µM*	u	u	u	21%
CN(CC1CCOC1)S(=O)(=O)c1cccc(F)c1 (configuration not stated)	x	x	x	x	x	5%
COC(=O)c1cc(Sc2c(Cl)cccc2Cl)ccn1	u	2.3µM*	6%[10 µM]	-25%	-5%	40µM*
Cc1cc(Nc2ccccc2)nc(NCc2ccccc2)n1	2.8µM*	4.1µM*	11µM*	8.2µM*	4.6µM*	u
O=C(CCCn1c(=S)[nH]c2ccsc2c1=O)Nc1ccc2c(c1)OCCO2	11µM*	-4%	u	8%	u	0%
C=CCn1c(Cc2ccccc2)nc2c(cnn2-c2ccccc2)c1=O	31%	23µM*	-1%	u	21µM*	u
Cc1cc(-c2nc(CC(C)C)nn2-c2ccccn2)cc(S(N)(=O)=O)c1C	x	x	x	x	x	-29%
CCOc1cccc2cc(-c3cn4cc(C)ccc4n3)c(=O)oc12	0.79µM*	u	u	u	u	0%
Fc1ccc2[nH]c3c(N4CCc5ccccc5C4)ncnc3c2c1	11µM*	1.8µM*	3.2µM*	1.8µM*	1.3µM*	134%
CN(Cc1cccc(C(F)(F)F)c1)Cc1nc(-c2ccccc2)no1	x	x	x	x	x	59%
CCOc1ccccc1N1CCN(C(=O)c2cc(C)oc2C)CC1	0%	23µM*	9%	18µM*	-20%	1%
COC(=O)c1sccc1NC(=S)Nc1cc(C)cc(C)c1	5µM*	-28%	4.5µM*	-15%	u	-27%
O=C(NCC(c1ccco1)N1CCc2ccccc21)C(=O)Nc1ccccc1 (configuration not stated)	x	u	x	-35%	1%	u
Cc1ccsc1C(=O)NCC1Cn2cccc2CN1C (configuration not stated)	x	x	x	x	x	279%
Oc1ccc(-c2cnc3ccccc3n2)cc1	x	-1%	x	8%	x	46%
COc1ccccc1Nc1nc(-c2cc(C)ccc2C)cs1	x	x	x	x	x	10µM*
CC(c1ccccc1)N1C(=O)c2ccc(C(=O)Nc3ccc(Br)cc3C(=O)O)cc2C1=O (configuration not stated)	30%	u	1%	2.1µM*	-2%	x
CCN(C(=O)CN1C(=O)/C(=C/c2ccccc2F)SC1=S)C1CCS(=O)(=O)C1 (configuration not stated)	10µM*	u	-10%	u	-23%	23%
CNC(=O)[C@@H]1C[C@H](Oc2ccccc2)CN1C(=O)CCOC	x	x	x	x	x	33%
CN1C(C(=O)N2CCN(c3ccccc3)CC2)=CC(c2ccc(F)cc2)=NS1(=O)=O	x	x	x	x	x	-2%
CC(C)(C)OC(=O)N1CCC(c2c(C(=O)NC3CC3)cnn2-c2ccc(Cl)cc2)CC1	1%	-16%	2%	u	2%	5%
Cc1cc(C)cc(NC(=S)NCCN(C2CCCCC2)C2CCCC2)c1	4.5µM*	u	0%[10 µM]	u	-20%	u
CCc1ccc(N(C(=O)c2snc(C(N)=O)c2N)C(C(=O)NCC2CCCO2)c2ccco2)cc1 (configuration not stated)	19%	18µM*	-6%	23µM*	-10%	u
O=C(C1=C[C@@H](c2ccccc2)C[C@@H](OCc2ccc(CO)cc2)O1)N1CCN(Cc2ccc3c(c2)OCO3)CC1	0%	21µM*	-20%	18µM*	15µM*	4%
SMILES	RORgamma inh	TDP1 cell noCPT	Gal4-VP16 FLuc	TDP1 cell CPT	ELG1 repair inh	12-LOX inh
CCc1ccccc1Nc1ncnc2c1cnn2-c1ccc(C)cc1C	x	18µM*	x	u	x	u
CCN1c2cc(C(=O)NC3CCCCC3)ccc2C(=O)N2CCCCCC21 (configuration not stated)	x	x	x	x	x	12%
Cc1ccccc1C(=O)NC(=S)N(C)C1CCCCC1	u	-24%	2.8µM*	u	0%	396%
Cc1cc([N+](=O)[O-])ccc1NC(=S)NC(=O)Cc1ccccc1	22µM*	-27%	u	-23%	5%	u
COc1ccc([C@H]2C[C@@H](O)[C@@H](O)[C@@H]2NCc2ccccc2)cc1	x	x	x	x	x	11%[176 µM]
COC(=O)C1=C(N)N(c2ccccc2C(F)(F)F)C2=C(C(=O)CC(C)(C)C2)C1c1cccnc1 (configuration not stated)	x	x	x	x	x	2%
Cc1cccc(NC(=S)N2CCC(c3nc4ccccc4o3)CC2)c1C	10µM*	-15%	u	-25%	13%	-21%
C=CC[C@@H](CC(=O)N[C@H](CO)Cc1ccccc1)C(=O)N[C@H](COC(=O)[C@H](CC=C)CC(=O)OC(C)(C)C)Cc1c[nH]c2ccccc12	x	u	x	u	x	-3%
